The source of these data is PubChem BioAssay.

In the assay the target is Dickkopf-related protein 1 (Homo sapiens) (UniProt O94907). Put plainly: small molecules binding DKK1 protein – biochemical, small-molecule microarray, 635 nm fluorescence scan, primary screen (AID 1106).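 Also: score merges emission near 667 nm with signal to noise over three replicate slides.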 Conditions: higher = more signal.
Sequence of Dickkopf-related protein 1 (Homo sapiens) (O94907 whole entry, looked up): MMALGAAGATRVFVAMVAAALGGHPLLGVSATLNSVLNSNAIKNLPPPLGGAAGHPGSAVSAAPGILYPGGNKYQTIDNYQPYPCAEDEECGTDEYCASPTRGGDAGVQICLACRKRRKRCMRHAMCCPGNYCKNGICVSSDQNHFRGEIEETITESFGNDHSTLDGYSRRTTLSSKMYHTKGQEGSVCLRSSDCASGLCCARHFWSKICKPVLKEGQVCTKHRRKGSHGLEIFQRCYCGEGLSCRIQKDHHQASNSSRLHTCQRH
On to `COc1ccc([Si](C)(C)[C@@H]2[C@@H](CC(=O)N3CCC[C@H]3CO)O[C@]3(C(=O)N(C)c4c(Br)cc(C)cc43)[C@H]2C)cc1`, for which the composite z-score worked out at 1.1.
The compound `CN(C)CCCCCCNC(=O)[C@H]1C[C@H]2C(=O)N[C@@H](CCCCN)C(=O)N2[C@H]1c1ccc(O)cc1` yielded a composite z-score of 2.15.
Compound `COCC(=C=CC[C@H](O)c1ccc(OCCO)cc1)C[C@H](O)c1cc(Cl)cc(Cl)c1O` yielded a composite z-score of -0.043.
In turn, `COc1cc(C(O)C2C=CC3C(=O)N(c4ccccc4)C(=O)C3N2Nc2ccc(C#N)cc2)cc(OC)c1OC` (stereo not given) showed a composite z-score of -0.536.
Regarding `N#Cc1ccc(NN2C(C(O)c3ccc([N+](=O)[O-])cc3)C=CC3C(=O)N(c4ccccc4)C(=O)C32)cc1` (stereo not given), the composite z-score was -0.392.
Turning to `CC(=O)NCCCC[C@@H]1NC(=O)[C@@H]2C[C@H](C(=O)NCCCCCCNC(=O)CS)[C@H](c3ccc(O)cc3)N2C1=O`, the composite z-score is -0.233.
With `CCOC(=O)C[C@H]1[C@H](OC(=O)Cc2ccc3c(c2)OCO3)[C@@H](NC(=O)c2ccc(-c3ccccc3)cc2)c2cc(OCCCO)ccc2N1C(=O)c1ccccc1`, the composite z-score is 0.247.
Next, `O=C1O[C@@H](c2ccccc2)[C@@H](c2ccccc2)N2[C@@H](c3ccccc3OCCO)[C@]3(C(=O)Nc4ccc(C#CC5(O)CCCCCC5)cc43)[C@@H](C(=O)Nc3nc4ccccc4s3)[C@H]12`: 0.28.
Turning to `Cc1ccccc1C(O)C1C=CC2C(=O)N(C)C(=O)C2N1N1CCCCC1` (stereo not given), the composite z-score was found to be 0.215.
Next, `COCCOC(=O)N1C(=O)[C@@]2(c3ccccc31)[C@H](C(=O)Nc1nc3ccccc3s1)[C@H]1C(=O)O[C@H](c3ccccc3)[C@H](c3ccccc3)N1[C@@H]2c1ccc(OCCO)cc1`: 0.427.
Consider `CC(C)C[C@@H]1NC(=O)[C@H]2C[C@@H](C(=O)NCCCCCNC(=O)CS)[C@@H](c3cccc(OCCO)c3)N2C1=O`, for which the composite z-score came to 1.44.
Regarding `COc1ccc(C#Cc2ccc3c(c2)[C@]2(C(=O)N3)[C@H](c3ccc(O)cc3)N3[C@H](c4ccccc4)[C@H](c4ccccc4)OC(=O)[C@H]3[C@@H]2C(=O)NC[C@H](O)c2ccccc2)cc1`, the composite z-score amounted to 0.233.
Regarding `O=C1OCC=C[C@H]2OC34C=CCN(c5ccc(Cl)cc5)C(=O)[C@H]3N(CCCCCCO)C(=O)[C@@H]4[C@@H]12` (stereo not given in full), the composite z-score is -1.22.
As for `C=CCOC(=O)[C@H]1[C@@H]2C(=O)O[C@@H](c3ccccc3)[C@@H](c3ccccc3)N2[C@@H](c2ccc(OCCOC(=O)[C@@H]3C[C@@H]4C(=O)N5CCC[C@H]5C(=O)N4[C@@H]3c3ccc(O)cc3)cc2)[C@]12C(=O)Nc1ccccc12`, the composite z-score amounted to 1.45.
Consider `CCCC[C@H]1OB(O)C[C@H]2C1=C(C)C[C@H]1C(=O)N(Cc3ccccc3)C(=O)[C@H]12`, for which the composite z-score turned out to be 0.999.
`CCCC[C@@H]1C[C@H]1[C@@H](NC(=O)c1ccc(-c2ccccc2)cc1)c1ccc(-c2ccccc2)cc1` registered a composite z-score of 1.01.
Next, `COCC(=C=CC[C@@H](O)c1ccc(CO)o1)CCO`: 0.618.
The compound `Cc1ccc(S[C@]2(C(=O)NCc3ccccc3)CC(=O)N(Cc3ccccc3Cl)[C@@H]2c2ccc(CO)cc2I)cc1` returned a composite z-score of -1.22.
`CC=CC(O)C1C=CC2C(=O)N(c3ccccc3)C(=O)C2N1Nc1ccc(C(C)C)cc1` (stereo not given): the composite z-score stood at 0.14.
Regarding `COCCOC(=O)N1C(=O)[C@@]2(c3ccccc31)[C@H](C(=O)NC[C@H](O)c1ccccc1)[C@H]1C(=O)O[C@H](c3ccccc3)[C@H](c3ccccc3)N1[C@@H]2c1ccc(OCCO)cc1`, the composite z-score stood at 1.01.
In turn, `[N-]=[N+]=NCc1ccccc1C[C@@]1(C(=O)NCC(O)CO)N=C(c2ccc(OCCCO)cc2)O[C@@H]1c1ccccc1CN=[N+]=[N-]` (stereo not given in full) came in with a composite z-score of -0.643.
In turn, `COc1ccc(C#Cc2ccc3c(c2)[C@]2(C(=O)N3)[C@H](C(=O)NC[C@H](O)c3ccccc3)[C@H]3C(=O)O[C@H](c4ccccc4)[C@H](c4ccccc4)N3[C@@H]2c2ccccc2OCCO)cc1` came in with a composite z-score of 0.169.
In the case of `COC(=O)[C@@]1(Cc2ccccc2)[C@H]2c3cc(C(=O)N(C)C)n(Cc4cc(C)n(C)n4)c3C[C@H]2CN1C(=O)c1ccccc1`, the composite z-score is -0.72.
As to `C#CCN(C(/C=C/c1ccccc1)CO)C(C(=O)O)c1ccccc1` (stereo not given), the composite z-score is 0.122.
In turn, `COc1ccc([Si](C)(C)[C@@H]2[C@@H](CCn3cc([C@H](O)c4ccccc4)nn3)O[C@]3(C(=O)N(Cc4cccc(N5CCOC5=O)c4)c4ccccc43)[C@H]2C)cc1` displayed a composite z-score of -1.13.
Take `Cc1ccc(S[C@]2(C(=O)O)CC(=O)N(C3Cc4ccccc4C3)[C@@H]2c2ccc(CO)cc2I)cc1`: the composite z-score is -0.649.
Compound `CCOC(=O)C[C@H]1[C@H](OC(=O)c2ccc(-c3ccccc3)cc2)[C@@H](NC(=O)Cc2ccc(OC)cc2)c2cc(OCCCO)ccc2N1C(=O)c1ccc2ccccc2n1` came in with a composite z-score of 0.0289.
As for `COc1ccc([Si](C)(C)[C@@H]2[C@@H](CC(=O)N(CCO)Cc3ccccc3)O[C@]3(C(=O)N(C)c4ccccc43)[C@H]2C)cc1`, the composite z-score worked out at 1.32.
`O=c1cccc(C=Cc2ccccc2)o1` gave a composite z-score of -1.36.
As to `O=C1OCC=C[C@H]2OC34C=CCN(c5ccc6ccccc6c5)C(=O)[C@H]3N(CCCO)C(=O)[C@@H]4[C@@H]12` (stereo not given in full), the composite z-score is -1.06.
For the compound `COCCOC(=O)N1C(=O)[C@@]2(c3cc(C#CC4=CCCCC4)ccc31)[C@H](C(=O)N1CCc3cc(OC)c(OC)cc3C1)[C@H]1C(=O)O[C@H](c3ccccc3)[C@H](c3ccccc3)N1[C@@H]2c1ccccc1OCCO`, the composite z-score is 0.406.
For the compound `COCCOC(=O)N1C(=O)[C@@]2(c3cc(C#CCC(C(=O)OC)C(=O)OC)ccc31)[C@H](c1ccccc1OCCO)N1[C@H](c3ccccc3)[C@H](c3ccccc3)OC(=O)[C@H]1[C@@H]2C(N)=O`, the composite z-score stood at 0.451.
With `CC(C)OC(=O)CC(=O)CC(O)c1ccc(C#N)cc1` (stereo not given), the composite z-score was -0.997.
Next, `COC(=O)[C@@]1(Cc2ccc(OC)cc2)[C@H]2c3cc(C(=O)N(C)C)n(Cc4c(OC)[nH]cc(C)c4=O)c3C[C@H]2CN1C(=O)c1ccccc1`: -0.41; `O=C1C[C@@](C(=O)NC2CC2)(c2ccc([N+](=O)[O-])cc2)[C@@H](c2ccc(CO)cc2)N1CC12CC3CC(CC(C3)C1)C2`: 0.253.
